Source: PubChem BioAssay (NCATS)
Unmarked numbers belong to inactive results. Records with an inconclusive call do not appear. Calls of active or inactive are those of the source. Unless noted, calls follow the shape of the dose curve; as a rule, active = well fitted curve in either direction with a large enough effect (not every such curve was filed as active); inconclusive = small, poorly fitted or top-dose-only effect, or another doubt; inactive = flat fitted curve, though single readings scatter.

Key:
[1] = AP1 Signaling Pathway (AID 357); conditions: ME-180 AP-1-bla reporter, EGF-induced, beta-lactamase ratio, 5 h; at 17.2 µM (top of the series) unless noted;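 also: ME-180 reporter cells stimulated with EGF at its EC50 level; % is scaled to controls: 0 for no effect and ±100 for the full control effect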
Outline: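 First, ME-180 AP-1-bla cells were cultured overnight at 37 °C in low-serum Opti-MEM. Next, titrated compounds with EC50 EGF were incubated 5 hours. Finally, CCF4 was added for 2.5 hours and the 460/530 nm ratio recorded.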

[2] = NFAT Signaling Pathway (AID 444); conditions: Jurkat NFAT-bla M1, carbachol, beta-lactamase ratio, 5 h; at 17.2 µM (top of the series) unless noted;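 also: carbachol stimulus at about its EC50 of 1 µM final; % is scaled to controls: 0 for no effect and ±100 for the full control effect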
Outline: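 Read-out: CCF4 FRET ratio (460 nm/530 nm) after 1 h RT dye loading, used for %activity and AC50 from titration series. Cells: Jurkat NFAT-β-lactamase/M1 line, treated with compound plus 1 uM carbachol for 5 h, 37 °C.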

[3] = Stat Signaling Pathway (AID 446); conditions: ME-180 SIE beta-lactamase reporter, IL-6 stimulated, 5 h; at 17.2 µM (top of the series) unless noted;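 also: ME-180 cervical cancer cells given 40 pM IL-6 alongside compound; SIE-controlled beta-lactamase reporter measured as 460/530 nm FRET emission ratio; % is scaled to controls: 0 for no effect and ±100 for the full control effect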
Outline: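 Overnight-plated ME-180 cells bearing a STAT Inducible Element beta-lactamase reporter; 5 h co-exposure to compound and 40 pM IL-6; values normalized to 300 pM IL-6 and 125 nM JAK inhibitor controls.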

[4] = molecular target: Glucocorticoid receptor (Homo sapiens) (UniProt P04150); test: GR-GFP Redistribution (AID 450;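 active = compounds whose dose series gives a full or clear partial fitted curve of increased nuclear translocation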; also: potency is read from the fitted curve at half-maximal effect)
[5] = molecular target: Glucocorticoid receptor (Homo sapiens) (UniProt P04150); test: GR-EFC Redistribution (AID 451; calls by dose curve; also: potency is read from the fitted curve at half-maximal effect); conditions: CHO-K1 GR-EFC translocation, beta-gal luminescence, 2 h
Outline: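 Translocation of GR-ED fusion to nuclear EA restores b-gal, read by luminescence after 1 h room-temperature detection. Engineered CHO-K1 biosensor cells, 1,000/well, exposed 2 h at 37 C to titrations up to 46 uM final.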

[6] = molecular target: Mitogen-activated protein kinase 10 (Mus musculus) (UniProt Q61831); test: JNK3 AlphaScreen Assay (AID 530);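 also: kinase came from lysate of stimulated human HepG2 cells; signal reports phosphorylation of biotinylated GST-cJun 1-79 at Ser73 with 10 µM ATP; % is scaled to controls: 0 for no effect and ±100 for the full control effect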
Outline: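 Kinase buffer: 20 mM Tris-HCl pH 7.6, 10 mM MgCl2, 1 mM DTT, 0.1 mM Na3VO4, 0.01% Tween-20; ATP 10 uM. Substrate biotin-GST-cJun(1-79), enzyme from activated HepG2 lysates. Detection by Ser73 phospho-antibody AlphaScreen.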

[7] = molecular target: 3',5'-cyclic-AMP phosphodiesterase 4B (Homo sapiens) (UniProt Q07343); test: qHTS Assay for Inhibitors of PDE-IV (AID 607; active = well fitted activation curve with a large enough effect in the main read-out, with a control signal flat, not every such curve was filed as active; also: % of control where 0% means no effect)
Outline: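 Live HEK293 cells with a modified cyclic nucleotide-gated (CNG) channel report intracellular cAMP via membrane-potential dye fluorescence (ex 535/em 590 nm). Endogenous PDE-IV was targeted. Compounds were tested at up to 22.9 uM final; RO 20-1724 100 uM served as control.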

[8] = molecular target: Guanine nucleotide-binding protein G(i) subunit alpha-1 (Homo sapiens) (UniProt P63096); test: qHTS Assay for Inhibitors of RGS12 GoLoco Motif Activity (Green Fluorophore) (AID 879; active = well fitted curve in the direction sought with a large enough effect; an effect the other way counts as inactive or inconclusive;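 also: 0% = labeled peptide with Gαi1 and full inhibition = labeled peptide alone without protein; negative values mean loss of peptide binding seen as reduced polarization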)
Outline: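 A drop in FITC polarization marked displacement of the FITC-tagged RGS12 GoLoco peptide (10 nM) from Gαi1 (50 nM). Compounds were incubated 10 min at room temperature in Tris pH 7.5 buffer containing 150 mM NaCl, 0.1 mM GDP and 0.05% NP40; unlabeled peptide titration served as control.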

[9] = qHTS Assay for Identification of Small Molecule Antagonists for NFkB Signaling Pathway (AID 895; active = well fitted inhibition curve with a large enough effect in the signal ratio, with a control signal flat, not every such curve was filed as active; the % refers to the signal ratio; also: potency is read from the fitted curve at half-maximal effect)
Outline: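 Beta-lactamase reporter read-out (460 and 530 nm emission ratio, 405 nm excitation, 2 hrs substrate loading RT) after 5 hr stimulation with 10 pM TNF alpha in compound-treated NFkB-bla ME-180 cells in low-serum medium.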

[10] = qHTS Assay for Identification of Small Molecule Agonists for Thrombopoietin (TPO) Signaling Pathway (AID 917; active = well fitted curve in the direction sought with a large enough effect; an effect the other way counts as inactive or inconclusive; also: potency is read from the fitted curve at half-maximal effect)
Outline: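 Quantitative HTS for pathway activators: compounds were pin-transferred onto IL-3-starved Ba/F3 cells expressing human TPO receptor, TPO was added at its EC50 (26 pM final), and after 24 hrs at 37 C reporter luciferase was measured.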

[11] = molecular target: Muscarinic acetylcholine receptor M1 (Rattus norvegicus) (UniProt P08482); test: qHTS Assay for Antagonists of Acetylcholine Muscarinic M1 Receptor: Measurement of IP-One Response (AID 944; active = well fitted curve in the direction sought with a large enough effect; an effect the other way counts as inactive or inconclusive; also: nearly all actives have a fitted effect of over 75% in size)
Outline: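 Read-out: HTRF competition between d2-IP1 and Eu-cryptate anti-IP1 antibody, emission 620 and 665 nm. Stimulus was carbachol, EC80 (200 nM), for 30 min in M1-CHO cells (rat receptor), after 10 min compound pre-treatment.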

[12] = molecular target: Pyruvate kinase (Leishmania mexicana) (UniProt Q27686); test: qHTS Validation Assay for Inhibitors of Leishmania Mexicana Pyruvate Kinase (AID 945; active = well fitted curve in the direction sought with a large enough effect; an effect the other way counts as inactive or inconclusive;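 also: 0% = DMSO only neutral control wells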)
Outline: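 Mutant LmPYK (E451W), 0.2 nM, plus 0.5 mM PEP and 0.1 mM ADP in 50 mM imidazole pH 7.2 containing 0.01% Tween 20 and 0.05% BSA. Incubated 1 h at room temperature; luminescence via PKLight, normalized to DMSO.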

[13] = molecular target: Pyruvate kinase PKM (Homo sapiens) (UniProt P14618); test: qHTS Assay for Activators of Human Muscle Pyruvate Kinase (AID 954; active = well fitted curve in the direction sought with a large enough effect, not every such curve was filed as active;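 also: 0% = uninhibited enzyme and -100% = no enzyme or full thiadiazolimine inhibition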)
Outline: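 Screening used highly purified human pyruvate kinase M2 under submaximal activity, with PEP at its Km and ADP below Km. After an hour at room temperature, ATP was read by luciferase luminescence.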

[14] = molecular target: Alpha-galactosidase A (Homo sapiens) (UniProt P06280); test: Counterscreen for Glucocerebrosidase Inhibitors: qHTS Assay for Human alpha-Galactosidase at pH 4.5 (AID 992; active = well fitted curve in the direction sought with a large enough effect; an effect the other way counts as inactive or inconclusive; also: 0% is about no effect)
Outline: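 Each compound is preincubated briefly with 2 nM enzyme before substrate addition (80 uM); plates then sit 20 min at ambient temperature, are quenched with 1M NaOH/1M glycine, and read fluorometrically.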

[15] = molecular target: alpha-glucosidase (Oryza sativa, rice) (UniProt Q653V4); test: Counterscreen for Glucocerebrosidase Inhibitors: qHTS Assay for Rice alpha-Glucosidase at pH 5.0 (AID 997; active = well fitted curve in the direction sought with a large enough effect; an effect the other way counts as inactive or inconclusive;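 also: 0% = full activity with enzyme and -100% = basal without enzyme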)
Outline: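 Endpoint fluorogenic assay at pH 5.0: compounds (0.7 nM to 77 uM) titrated against 4 nM rice enzyme and 400 uM 4-MU-alpha-glucoside for 20 min at room temperature; NaOH/glycine stop, read ex 365/em 440 nm, Hill-fitted AC50.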

[16] = qHTS Assay for Identification of Small Molecule Agonists for Hypoxia Response Element Signaling Pathway (AID 914; active = well fitted activation curve with a large enough effect in the signal ratio, with a control signal flat, not every such curve was filed as active; the % refers to the signal ratio; also: % of control where 0% means no effect); conditions: ME-180 (cervical carcinoma) HRE-bla reporter, beta-lactamase ratio, CoCl2, 17 h; activation: active compounds read high
Outline: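 Reporter activity (beta-lactamase, CCF4 460nm/530nm ratio) in HRE-bla ME-180 cells is recorded after 17 h compound exposure with EC50 CoCl2 at 37 degrees Celsius. AC50 values come from titration data.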

Pyruvate kinase PKM (Homo sapiens), sequence (P14618 whole entry, looked up): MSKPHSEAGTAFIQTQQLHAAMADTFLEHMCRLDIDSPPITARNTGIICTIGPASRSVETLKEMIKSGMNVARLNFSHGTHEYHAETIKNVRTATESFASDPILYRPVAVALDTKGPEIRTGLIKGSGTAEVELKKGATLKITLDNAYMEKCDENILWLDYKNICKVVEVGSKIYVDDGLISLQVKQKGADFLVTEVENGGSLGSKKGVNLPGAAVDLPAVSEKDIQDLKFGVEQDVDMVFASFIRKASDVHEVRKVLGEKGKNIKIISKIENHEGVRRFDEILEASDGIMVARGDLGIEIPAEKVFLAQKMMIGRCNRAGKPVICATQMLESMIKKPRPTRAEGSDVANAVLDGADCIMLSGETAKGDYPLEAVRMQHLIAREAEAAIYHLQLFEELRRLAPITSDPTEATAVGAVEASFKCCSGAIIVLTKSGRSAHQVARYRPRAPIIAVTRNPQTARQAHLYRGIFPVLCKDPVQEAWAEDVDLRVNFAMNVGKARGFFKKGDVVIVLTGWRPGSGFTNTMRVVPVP
Pyruvate kinase (Leishmania mexicana), sequence (Q27686 2-499 E452W): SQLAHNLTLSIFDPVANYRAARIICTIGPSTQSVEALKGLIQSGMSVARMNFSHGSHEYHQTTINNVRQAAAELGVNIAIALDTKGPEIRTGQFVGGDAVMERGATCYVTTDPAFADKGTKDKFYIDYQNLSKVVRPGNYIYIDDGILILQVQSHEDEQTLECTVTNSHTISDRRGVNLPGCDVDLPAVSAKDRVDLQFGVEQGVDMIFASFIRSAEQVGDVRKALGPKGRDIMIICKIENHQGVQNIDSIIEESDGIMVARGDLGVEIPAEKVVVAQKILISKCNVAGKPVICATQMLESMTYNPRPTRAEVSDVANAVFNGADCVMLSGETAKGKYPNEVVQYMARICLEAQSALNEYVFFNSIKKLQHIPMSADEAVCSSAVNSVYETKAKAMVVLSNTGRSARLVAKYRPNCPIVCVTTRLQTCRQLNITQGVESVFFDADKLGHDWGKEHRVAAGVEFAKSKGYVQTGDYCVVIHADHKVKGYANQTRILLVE
Guanine nucleotide-binding protein G(i) subunit alpha-1 (Homo sapiens), sequence (P63096 whole entry, looked up): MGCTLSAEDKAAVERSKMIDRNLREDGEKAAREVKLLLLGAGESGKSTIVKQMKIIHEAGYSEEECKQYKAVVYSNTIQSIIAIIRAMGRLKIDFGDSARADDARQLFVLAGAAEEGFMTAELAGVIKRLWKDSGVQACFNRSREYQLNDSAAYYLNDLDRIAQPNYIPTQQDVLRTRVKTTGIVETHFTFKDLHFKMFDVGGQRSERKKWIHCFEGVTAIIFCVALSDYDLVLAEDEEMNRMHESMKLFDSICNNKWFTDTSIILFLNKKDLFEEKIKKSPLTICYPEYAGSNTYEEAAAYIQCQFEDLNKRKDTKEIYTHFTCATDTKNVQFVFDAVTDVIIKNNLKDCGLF
3',5'-cyclic-AMP phosphodiesterase 4B (Homo sapiens), sequence (Q07343 whole entry, looked up): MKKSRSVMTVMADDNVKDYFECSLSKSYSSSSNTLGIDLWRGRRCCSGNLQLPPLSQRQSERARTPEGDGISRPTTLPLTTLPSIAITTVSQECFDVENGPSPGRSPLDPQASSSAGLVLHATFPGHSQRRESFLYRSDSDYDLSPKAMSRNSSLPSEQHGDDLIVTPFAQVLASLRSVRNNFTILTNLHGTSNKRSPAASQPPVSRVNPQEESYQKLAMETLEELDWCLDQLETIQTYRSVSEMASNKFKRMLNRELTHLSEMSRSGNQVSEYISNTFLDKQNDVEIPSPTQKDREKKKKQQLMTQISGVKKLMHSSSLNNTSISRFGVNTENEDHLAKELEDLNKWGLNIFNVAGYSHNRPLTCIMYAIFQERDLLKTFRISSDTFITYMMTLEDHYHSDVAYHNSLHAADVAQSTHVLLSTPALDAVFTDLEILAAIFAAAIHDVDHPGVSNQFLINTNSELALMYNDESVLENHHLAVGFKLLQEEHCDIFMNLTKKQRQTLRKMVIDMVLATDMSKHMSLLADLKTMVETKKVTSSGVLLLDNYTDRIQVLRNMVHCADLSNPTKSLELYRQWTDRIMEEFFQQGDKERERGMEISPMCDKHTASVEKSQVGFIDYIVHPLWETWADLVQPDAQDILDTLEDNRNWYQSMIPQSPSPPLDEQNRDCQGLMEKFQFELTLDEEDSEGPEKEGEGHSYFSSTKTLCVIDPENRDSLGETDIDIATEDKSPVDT
Alpha-galactosidase A (Homo sapiens), sequence (P06280 whole entry, looked up): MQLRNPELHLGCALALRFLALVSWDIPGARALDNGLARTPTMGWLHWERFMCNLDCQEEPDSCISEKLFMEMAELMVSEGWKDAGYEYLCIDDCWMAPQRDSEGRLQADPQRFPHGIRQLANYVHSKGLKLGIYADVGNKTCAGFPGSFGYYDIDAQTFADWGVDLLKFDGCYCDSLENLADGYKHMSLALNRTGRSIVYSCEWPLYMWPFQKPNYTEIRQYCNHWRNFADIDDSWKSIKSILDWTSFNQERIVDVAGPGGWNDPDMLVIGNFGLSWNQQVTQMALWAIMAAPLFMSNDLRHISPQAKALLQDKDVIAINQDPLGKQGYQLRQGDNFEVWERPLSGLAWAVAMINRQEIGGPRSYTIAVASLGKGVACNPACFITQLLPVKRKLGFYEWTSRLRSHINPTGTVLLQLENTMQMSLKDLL
Glucocorticoid receptor (Homo sapiens), sequence (P04150 whole entry, looked up, the tested form may be a part): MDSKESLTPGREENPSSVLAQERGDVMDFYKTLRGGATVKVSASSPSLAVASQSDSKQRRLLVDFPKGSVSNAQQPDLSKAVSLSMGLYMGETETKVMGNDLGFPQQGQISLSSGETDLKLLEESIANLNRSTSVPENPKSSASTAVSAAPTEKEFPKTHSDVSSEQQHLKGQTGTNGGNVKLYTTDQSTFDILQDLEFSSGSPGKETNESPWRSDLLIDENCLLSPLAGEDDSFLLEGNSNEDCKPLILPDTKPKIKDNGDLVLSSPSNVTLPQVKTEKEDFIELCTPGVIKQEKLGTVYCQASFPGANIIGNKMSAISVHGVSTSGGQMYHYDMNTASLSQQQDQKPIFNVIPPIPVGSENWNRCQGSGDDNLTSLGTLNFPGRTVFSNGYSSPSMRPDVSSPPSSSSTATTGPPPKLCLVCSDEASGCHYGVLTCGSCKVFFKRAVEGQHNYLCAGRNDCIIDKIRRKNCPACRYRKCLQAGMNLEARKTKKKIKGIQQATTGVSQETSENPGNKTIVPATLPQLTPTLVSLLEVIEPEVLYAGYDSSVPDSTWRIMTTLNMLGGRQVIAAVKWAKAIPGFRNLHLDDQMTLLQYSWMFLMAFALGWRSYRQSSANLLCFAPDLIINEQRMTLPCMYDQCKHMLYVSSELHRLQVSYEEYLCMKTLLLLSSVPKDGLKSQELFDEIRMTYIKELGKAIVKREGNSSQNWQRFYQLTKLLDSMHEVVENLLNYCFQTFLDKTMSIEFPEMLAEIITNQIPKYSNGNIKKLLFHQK
Muscarinic acetylcholine receptor M1 (Rattus norvegicus), sequence (P08482 whole entry, looked up): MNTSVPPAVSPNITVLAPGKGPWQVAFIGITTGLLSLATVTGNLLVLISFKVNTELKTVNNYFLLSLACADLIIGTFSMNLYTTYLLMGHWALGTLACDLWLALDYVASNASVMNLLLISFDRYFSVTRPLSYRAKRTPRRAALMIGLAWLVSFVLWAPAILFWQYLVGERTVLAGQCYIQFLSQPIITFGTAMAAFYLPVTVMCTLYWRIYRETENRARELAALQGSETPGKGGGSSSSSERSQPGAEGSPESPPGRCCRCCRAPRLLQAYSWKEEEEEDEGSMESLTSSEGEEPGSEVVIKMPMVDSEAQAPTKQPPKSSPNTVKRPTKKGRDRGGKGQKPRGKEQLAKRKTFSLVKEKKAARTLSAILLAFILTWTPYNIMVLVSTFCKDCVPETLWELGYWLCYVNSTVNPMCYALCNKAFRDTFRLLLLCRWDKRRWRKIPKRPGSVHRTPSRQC

Row | Compound | activity change, negative = inhibition [1] | activity change, negative = inhibition [2] | activity, negative = inhibition [3] | Potency [4] | Potency [5] | Potency [6] | Potency [7] | outcome [8] | Potency [9] | Potency [10] | Potency [11] | Potency [12] | outcome [13] | outcome [14] | outcome [15] | activity change, negative = inhibition [6] | activation [16]
1 | OC[C@@H]1O[C@@H](n2cnc3c(Nc4ccccc4)ncnc32)[C@@H](O)[C@H]1O | 7.84% [at 38 µM] | 0.0847% [at 38 µM] | -14.3% [at 38 µM] | > 46 µM | > 46 µM | inactive | inactive | inactive | 2.24 µM (active) | 3.98 µM (active) | inactive | inactive | inactive | inactive | inactive | – | –
2 | C[N+](C)(C)CCN[N@@+]1(C)CCCc2ccccc21 | -2.74% [at 7.69 µM] | -8.45% [at 7.69 µM] | 7.61% [at 7.69 µM] | > 46 µM | > 9.22 µM | – | inactive | – | – | – | – | – | – | – | – | 4.98% [at 11.4 µM] | –
3 | Nc1ncn([C@@H]2O[C@@H](CO)[C@@H](O)[C@H]2O)c(=O)n1 | -29.6% [at 38 µM] | -6.36% [at 38 µM] | 2.98% [at 38 µM] | > 46 µM | > 46 µM | inactive | inactive | – | – | – | – | – | – | – | – | – | –
4 | Cn1c(NCCCO)nc2c1c(=O)n(Cc1ccccc1F)c(=O)n2C | -2.43% | 8.23% | -2.21% | > 20.6 µM | – | – | – | – | – | – | – | – | – | – | – | – | -5.37%
5 | N[C@H](Cc1ccc(F)cc1)C(=O)O | 14.8% [at 38 µM] | -1.52% [at 38 µM] | -8.01% [at 38 µM] | > 46 µM | > 46 µM | inactive | inactive | inactive | – | inactive | – | inactive | inactive | inactive | inactive | – | –
6 | CC(C)(C(=O)O)c1ccc([C@@H](O)CCCN2CCC(C(O)(c3ccccc3)c3ccccc3)CC2)cc1 | 8.57% [at 38 µM] | 8.69% [at 38 µM] | 11.8% [at 38 µM] | > 46 µM | > 46 µM | inactive | – | inactive | – | inactive | – | inactive | inactive | inactive | inactive | – | –
